In all, about 300,000 compounds went through this assay and about 480 (0.16%) were called active.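 Rule for the calls: active = inhibition over 29.93%, a cutoff 3 SD above the screen mean, later confirmed by dose response; inconclusive = inhibition over 29.93% but no dose response follow-up; inactive = inhibition at most 29.93% or unconfirmed.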 The list is a sample of the results. Potency and affinity values are given separately.
Experiment: inhibitors of PhoP regulon expression, primary screen, Salmonella Typhimurium, GFP reporter (AID 1863);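 note: 0% = low Mg2+ inducing control and 100% = high Mg2+ repressing control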
Conditions: S. Typhimurium PhoP-regulated promoter GFP reporter, 4 h; at 50 µM; hits give high values

inhibition, inactive:
CCn1ncc([N+](=O)[O-])c1C(=O)Nc1ccc(C)c(C)c1 -7.66%
CN(C)c1ccc2nc3ccc(=[N+](C)C)cc-3sc2c1 -2.55%
Cc1cc2nc(N)sc2cc1C 3.73%
CC1(C)Cn2c(nnc2-c2ccccc2)S1 -3.09%
O=c1[nH]c2ccccc2c(O)c1-c1ccccc1 1.77%
CN(C)c1ccc(/C=C/c2ccc3ccccc3n2)cc1 0.11%
CN(C)c1ccc(/C=C/c2cccc[n+]2[O-])cc1 -8.32%
CN(CCCS(=O)(=O)[O-])c1ccc(/C=C/c2ccc3ccccc3[n+]2C)cc1 0.91%
C[n+]1c(/C=C/c2ccc(O)cc2)ccc2ccccc21 18.4%
CC[n+]1c(/C=C/c2ccc(OC)c(OC)c2)ccc2ccccc21 -6.54%
CC[n+]1ccccc1/C=C/c1ccc(N(C)C)cc1 -19.2%
Cc1ccc(-n2ccnc(SCC(=O)NC3CCCC3)c2=O)cc1Cl -4.24%
COc1ccc(OC)c(NC(=O)C2CCN(C(=O)c3cccs3)CC2)c1 2.52%
O=C(c1cc(F)ccc1F)C1CCCN(C(=O)c2ccco2)C1 (centres undefined) -3.85%
COc1ccccc1N1CCN(C(=O)Nc2cccc(Cl)c2)CC1 -5.86%
Cc1c(OCC(=O)NC(Cc2ccc(Cl)cc2)C(=O)O)ccc2c(-c3ccccc3)cc(=O)oc12 (centres undefined) -1.09%
COc1cc(/C=C2/CC(C)OC2=O)c([N+](=O)[O-])cc1OC (centres undefined) 0.79%
Cc1ccsc1C(C(=O)NCc1ccccc1)N(C(=O)c1csnn1)c1ccccc1 (centres undefined) 12.3%
CCc1c(C)nc(N)c(C#N)c1-c1ccccc1 4.1%
O=C1CC(c2ccccc2)CC(O)=C1C=Nc1ccccc1 (centres undefined) -10.4%
COc1ccc(C)cc1NC(=O)NNC(=O)C1CCC(C(C)(C)C)CC1 (centres undefined) -7.11%
CSc1ccc(CN(C)CC(=O)NCc2ccccc2)cc1 -8.5%
O=C(c1cc2nc(-c3ccco3)cc(C(F)(F)F)n2n1)N1CCN(c2ccc(F)cc2)CC1 -5.29%
CCCCCCCC[n+]1cccc2c3ccccc3ccc21 0.34%
CCCCC[n+]1cccc2c3ccccc3ccc21 -3.43%
CCCCCCCCC[n+]1cccc2c3ccccc3ccc21 -3.12%
CCCC[n+]1c2ccccc2cc2ccccc21 20.6%
Cc1cc(-n2cc(Br)c(=O)[nH]c2=O)nc(-c2ccccc2)n1 -4.05%
O=C(C1CCC1)N1CCc2cc(S(=O)(=O)NCCN3CCN(c4ccccc4F)CC3)ccc21 13.8%
Cc1cc(C)cc(NC(=O)CC2NCCNC2=O)c1 (centres undefined) -1.2%
O=C(CC1CCS(=O)(=O)C1)Nc1ccc[nH]c1=O (centres undefined) -5.21%
Cc1sc2ccccc2[n+]1CC(=O)c1ccccc1 2.11%
Cc1sc2cc3c(c(C(=O)c4ccccc4)[n+]2c1C)-c1cccc2cccc-3c12 -2.96%
CCCNC(=O)c1cn(CC)c2cc(N3CCN(C(=O)c4ccco4)CC3)c(F)cc2c1=O -3.25%
CCn1cc(C(=O)NCC(C)C)c(=O)c2cc(F)c(N3CCN(C(=O)c4ccco4)CC3)cc21 5.43%
CCn1cc(C(=O)NN)c(=O)c2cc(F)c(N3CCN(C)CC3)cc21 3.03%
CCn1cc(C(=O)NCCC(C)C)c(=O)c2cc(F)c(N3CCN(C)CC3)cc21 8.97%
CCn1cc(C(=O)N[C@H](C)c2ccccc2)c(=O)c2cc(F)c(N3CCN(C)CC3)cc21 4.39%
COc1ccc(CC2(CO)CCN(C(C)COc3ccccc3)CC2)cc1 (centres undefined) -5.24%
O=C(NC(=S)Nc1ccc(S(=O)(=O)Nc2ncccn2)cc1)c1ccc(Br)cc1 -1.85%
Cc1cccc(NC(=O)c2cc(NC(=O)C3CC=CCC3C(=O)O)ccc2N2CCOCC2)c1 (centres undefined) 13.8%
CCN(CC(=O)Nc1c(F)cccc1F)C(=O)C1(c2ccccc2)CC1 -5.13%
CCC(=O)c1cn(CC(=O)NCc2cccnc2)c2ccccc12 3.99%
Cc1cc(C)cc(OC(=O)CCN2C(=O)C3C4C=CC(C5CC45)C3C2=O)c1 (centres undefined) 1.31%
CCOc1ccc2nc(NC(=O)C3CCN(S(=O)(=O)c4cnc[nH]4)CC3)sc2c1 1.27%
CN(C)c1cccc(C(=O)OCC(=O)N2CCc3ccccc3C2)c1 -2.35%
CC1CCN(c2nc3c(c(=O)n(C)c(=O)n3C)n2Cc2ccccc2)CC1 0.23%
O=[N+]([O-])c1ccc(NC(=S)NCC(c2cccnc2)N2CCOCC2)cc1 (centres undefined) -4.57%
CCCCNC(=O)c1cn(CC)c2cc(N3CCN(C(=O)c4ccco4)CC3)c(F)cc2c1=O -7.68%
CCCCCNC(=O)c1cn(CC)c2cc(N3CCN(C)CC3)c(F)cc2c1=O 4.54%
C/C(=N\OC(=O)c1ccc(F)cc1)c1ccc(F)c(F)c1 -1.74%
O=C(OCc1ccc(COC(=O)c2ccccn2)cc1)c1ccccn1 -1.35%
CCOC(=O)C1CCCN(Cc2sccc2C)C1 (centres undefined) 7.84%
C[C@H](NC(=O)C1CCN(S(=O)(=O)c2ccccc2)CC1)C(=O)NCc1cccc(C(F)(F)F)c1 -1.18%
COC(=O)n1c(=O)oc2cc(S(=O)(=O)N3CCOCC3)ccc21 7.81%
CN(C)C(=O)CN1C(=O)c2cccc3cccc1c23 8.86%
O=C(Nc1ccc2ncccc2c1)c1cc(Cl)ccc1Cl 0.12%
O=C(NCc1ccccc1)C(c1cccnc1)N(C(=O)c1ccccn1)c1ccc(F)cc1 (centres undefined) 2.95%
Cc1ccc(S(=O)(=O)N/N=C2\C(=O)C3(C)CCC2C3(C)C)cc1 (centres undefined) 4.91%
COc1ccc(NS(=O)(=O)c2ccc(NC(=S)NC(=O)c3cccnc3)cc2)nn1 10.7%
COc1nccnc1NS(=O)(=O)c1ccc(NC(=S)NC(=O)c2cccnc2)cc1 36%
NC(=O)c1ccc(NC(=O)COc2coc(CN3CCc4ccccc4C3)cc2=O)cc1 6.56%
COc1ccccc1C(C[N+](=O)[O-])c1c(N)n(C)c(=O)n(C)c1=O (centres undefined) 2.03%
COc1cc(C(C[N+](=O)[O-])c2c(N)n(C)c(=O)n(C)c2=O)ccc1O (centres undefined) -4.81%
CC(C)OC(=O)CSc1nnc(CNc2cccc(Cl)c2)n1C -3.82%
CCSc1ccccc1C(=O)Nc1nc2ccccc2c(=O)[nH]1 2.88%
COc1cc2cccc(OC)c(=O)c2c(O)c1OC -3.95%
COc1cc2cccc(OC)c(=O)c2c(OC)c1OC -4.09%
Cc1ccc(-c2nn(-c3ccccc3)cc2C(=O)NCC(c2cccs2)N2CCOCC2)cc1 (centres undefined) -6.92%
CC(C)CCOP(=O)(c1ccc(N(C)C)cc1)C(O)c1c(Cl)cccc1Cl (centres undefined) -4.25%
COc1ccc([N+](=O)[O-])cc1NC(=O)C(C)OC(=O)C1CC(=O)N(Cc2ccco2)C1 (centres undefined) -5.1%
COC(=O)c1ccc(N2C(=O)CC(N3CCOCC3)C2=O)cc1 (centres undefined) 1.31%
COc1ccc2c(c1)C(=NNC(=O)c1ccccn1)c1cc(OC)ccc1-2 -4.06%
O=C(NN=C1c2ccccc2-c2ccccc21)c1ccccn1 9.9%
Cc1ccccc1CS(=O)(=O)c1ccc(C(=O)N2CCC(C)CC2)cc1[N+](=O)[O-] 1.32%
Cn1c2c(c(=O)n(C)c1=O)C(c1ccc(Br)cc1)Nc1ccccc1O2 (centres undefined) -10.1%
Cc1cc(C)n(C(C[N+](=O)[O-])c2ccc(Cl)cc2)n1 (centres undefined) 16.6%
Cc1ccc(C(C[N+](=O)[O-])n2nc(C)cc2C)cc1 (centres undefined) 4.29%
COc1ccc(-c2cc(C(=O)OCC(=O)NC(C)C)c3ccccc3n2)cc1 6.33%
COCCN(C(=O)COC(=O)c1ccc2c(c1)OCCO2)c1c(N)n(Cc2ccccc2)c(=O)[nH]c1=O 0.22%
CCOC(=O)C1CCCN(C(=O)c2ccc(-c3ccc([N+](=O)[O-])cc3)o2)C1 (centres undefined) 3.02%
CSc1ncccc1C(=O)Nc1nc2ccc(Oc3ccccc3)cc2s1 -15.8%
Cc1ccc2nc(N(CCCN(C)C)C(=O)CCc3ccccc3)sc2c1 -4.17%
CN(C)CCCN(C(=O)CCc1ccccc1)c1nc2ccc(Br)cc2s1 10.9%
C=CCN1CCN(C(=O)c2oc3ccccc3c2C)CC1 -3.66%
Cc1ccc(NC2CCCN(C(=O)c3cn(C)c4ccccc34)C2)cc1C (centres undefined) 0.88%
CC(C)C(=O)NC(c1ccccc1)c1cc([N+](=O)[O-])c2cccnc2c1O (centres undefined) -2.27%
CCCC(=O)NC(c1cccs1)c1cc(Cl)c2cccnc2c1O (centres undefined) -5.84%
CC(=O)NC(c1ccccc1)c1cc([N+](=O)[O-])c2cccnc2c1O (centres undefined) 4.87%
COc1cccc(C(NC(C)=O)c2ccc3cccnc3c2O)c1 (centres undefined) 9.73%
CC(C)C(=O)NC(c1cccs1)c1cc([N+](=O)[O-])c2cccnc2c1O (centres undefined) 2.63%
CC(=O)NC(c1ccc2ccccc2c1)c1ccc2cccnc2c1O (centres undefined) 56.5%
CCCCC(=O)NC(c1cccs1)c1cc(Cl)c2cccnc2c1O (centres undefined) -0.21%
Cc1ccc(C(NC(=O)C(C)C)c2cc([N+](=O)[O-])c3cccnc3c2O)cc1 (centres undefined) 9.47%
